This is a sample that favours compounds with a hit; in the whole collection about 19% have one here.
DT40 TDP1 CPT = growth inhibition of DT40 Tdp1-/-;hTDP1 cells with camptothecin (screen for TDP1 inhibitors); 12% of 420,000 active; chicken DT40 Tdp1-/-;hTDP1 cells + 20 nM CPT, ATP luminescence, 48 h; Potency, µM (top dose mostly 46.2 µM), for the others: top-dose activity change, negative = growth inhibition, most hits filed as inhibitors; further: potency means the concentration at half of the fitted maximal effect; nearly all actives have a fitted effect of over 55% in size
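Chicken DT40 Tdp1-/- cells stably complemented with human TDP1 were seeded at 400 cells/well in medium containing 20 nM camptothecin, exposed to pin-transferred compounds, and grown at 37 °C for at least 48 hr. Viability was read as ATP luminescence.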
DT40 TDP1 no CPT = qHTS for Inhibitors of human tyrosyl-DNA phosphodiesterase 1 (TDP1): qHTS in cells in absence of CPT | DT40 Tdp1-/- hTDP1 cells, no CPT, ATP luminescence, 48 h | Potency, µM (doses to about 46.2 µM), inactives show at the highest dose activity change, negative = growth inhibition, hits mostly inhibitors | 15% of 420,000 active | AID 686978, 2013; further: potency means the concentration at half of the fitted maximal effect; nearly all actives have a fitted effect of over 55% in size
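DT40 Tdp1-/-;hTDP1 cells, no CPT (DMSO vehicle only), 400 cells/well; compounds pin-transferred; ≥48 hr, 37 °C; CellTiter-Glo 30 min RT dark, luminescence read.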
ELG1 DNA repair = blocks ELG1-dependent DNA repair in HEK293T cells. HEK293T ELG1-luciferase reporter, luminescence, 16 h; DNA damage induced by 5-fluorouridine. AID 504467. 2.3% of 330,000 active. Potency, µM (series often up to 46.1 µM), for inactives: at the top dose activity change, negative = inhibition, usual class: inhibitors; further: potency means the concentration at half of the fitted maximal effect; nearly all actives have a fitted effect of over 55% in size
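HEK293T cells expressing luciferase-tagged ELG1 (2,000/well) received 5-Fluorouridine plus compound or DMSO for 16 hr at 37 °C. Luciferase was read by ONE-Glo luminescence after 30 min at room temperature.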
IL1B secr inh = inhibitors of inflammasome signaling (IL-1 beta secretion); THP-1 LPS/ATP IL-1B secretion, AlphaLISA, 16 h; active compounds read low; activity change, % at 57.5 µM; 4.7% of 360,000 active; AID 743279; in the data active means activity change below about -50%; inconclusive means mostly about -30% to -49%
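Secreted IL-1B measured by AlphaLISA bead assay after 16 h compound exposure of THP-1 cells; compounds (final up to 57.5 uM) added 1 h before LPS (250 ng/mL) and ATP (1.25 mM) stimulation; lower signal means less secretion.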
HT1080NT lethal = kills 2HG-producing HT-1080-NT fibrosarcoma cells; 1.6% of 360,000 active; Potency, µM (titrated, usually from 46.1 µM), for the others: at the top dose activity, negative = less viability, actives largely listed as cytotoxic; AID 686970; HT-1080-NT fibrosarcoma viability, CellTiter-Glo ATP luminescence, 48 h;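 further: NT is the 2HG producing partner of a matched IDH1 knockdown line; potency means the concentration at half of the fitted maximal effect; 0% = DMSO-treated cells and -100% = media-only wells without cells; nearly all actives have a fitted effect of over 55% in size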
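Read-out is CellTiter-Glo luminescence after 10 minutes at room temperature, following 48 hours' compound treatment of HT-1080-NT cells (750 cells/well, RPMI, 5% FBS, 37 degrees C).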
HT1080 IDH1KD tx = toxicity to HT-1080 IDH1 knockdown cells (counter line) | HT-1080 IDH1 knockdown viability, ATP luminescence, 48 h | Potency, µM (highest dose often 46.1 µM), for inactives: top-dose activity, negative = toxicity, most hits filed as cytotoxic | 2% of 360,000 active | AID 686971;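 further: potency means the concentration at half of the fitted maximal effect; 0% = DMSO wells and -100% = cell-free medium wells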
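HT-1080-IDH1KD cells (IDH1 knocked down), 750/well in RPMI with 5% FBS, treated with compound 48 h at 37 degrees C. Viability by CellTiter-Glo luminescence, normalised to DMSO and no-cell wells; concentration-response curves classed.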
Numbers without * were called inactive; i = inactive; ? = inconclusive; . = not tested or not shown; ! = not active in a repeat; [ ] = remark or other dose. Unless noted, the call rests on the fitted dose curve; in most records, active means well fitted curve in the direction sought with a large enough effect; inconclusive means small, poorly fitted or top-dose-only effect, or another doubt; inactive means no such curve, though single readings can be large; an effect the other way counts as inactive or inconclusive. Unless noted, on the % scale 0 is the no-effect control and ±100 the full control effect.

SMILES	DT40 TDP1 CPT	DT40 TDP1 no CPT	ELG1 DNA repair	IL1B secr inh	HT1080NT lethal	HT1080 IDH1KD tx
Cc1cccc(C(=O)N2CCC(=O)N(C(COCc3ccccc3)Cc3ccccc3)CC2)c1 (stereo unspecified)	?	26µM*	-5%	-24	-13%	-9%
O=C(O)c1ccc(NC(=O)c2ccc(Cl)c(S(=O)(=O)N3CCCCCC3)c2)cc1	-21%	-18%	.	.	.	.
O=C(CN1C(=O)NC2(CCCc3ccccc32)C1=O)c1ccc(Br)cc1 (stereo unspecified)	?	13µM*	1%	-8	0%	2%
Cc1cc(C)cc(NC(=O)Nc2ccc(-n3ccc(C(F)(F)F)n3)cc2)c1	?	21µM*	?	-77*	21µM*	23µM*
CCCCCC(=O)NNC(=S)NC(=O)c1ccc([N+](=O)[O-])cc1	-6%	?	?	-14	-6%	-1%
CCOC(=O)c1cnc2c(C)c(C)ccc2c1Nc1ccc(S(=O)(=O)Nc2ncccn2)cc1	3%	-4%	?	-93*	0%	-7%
Cc1ccc(NC(=O)c2ccc(OCC3CCCO3)cc2)cc1Cl (stereo unspecified)	?	?	.	14	-2%	-12%
CCOCCC(=O)Nc1ncc(S(=O)(=O)c2ccc([N+](=O)[O-])cc2)s1	0%	-14%	.	0	-6%	-4%
Cc1ccc2cc3cc(C(=O)N4CCCCC4C)oc3nc2c1 (stereo unspecified)	?	?	?	-77*	-16%	-24%
CCOC(=O)[C@@H](NC(=O)/C=C/[C@H]1O[C@@H](n2cc(C)c(=O)[nH]c2=O)C[C@@H]1O)C(C)C	15%	-2%	.	33	10%	16%
CN(C)C(=O)c1ccc2c(c1[N+](=O)[O-])C(=O)c1ccccc1C2=O	2.9µM*	5.8µM*	?	-5	-18%	-16%
COCCN(C(=O)c1ccc(N2CCCC2=O)cc1)c1c(N)n(Cc2ccccc2)c(=O)[nH]c1=O	-5%	29%	18%	-19	-5%	-8%
Cc1ccc(S(=O)(=O)N2CCN(CC(=O)N/N=C/C=C/c3ccccc3)CC2)cc1	11%	?	-11%	-6	1%	-14%
FC(F)(F)c1ccccc1CN1CCN(C2CCCCCC2)CC1	?	?	-18%	3	-7%	-6%
Cc1ccc(Cn2c(C3CCCN3c3nc(-c4ccc(F)cc4)cs3)nc3cc(Cl)c(Cl)cc32)cc1 (stereo unspecified)	3%	-25%	.	-7	-2%	1%
O=c1n(Cc2ccccc2Cl)c2ccccc2c2nc(-c3ccccc3)nn12	-23%	-19%	.	.	.	.
O=C(C1CCCO1)N1CCN(C(=S)Nc2cc(F)cc(F)c2)CC1 (stereo unspecified)	-6%	2%	-4%	-19	4%	-2%
Cc1ccc2[nH]c3c(=O)n(CC(=O)NCCCN4CCN(c5ccc(F)cc5)CC4)ncc3c2c1	?	16µM*!	0%	?	6%	5%
COc1ccc(C(=O)N(CN2CCCC2=O)c2ccc(C)cc2)cc1	?	15µM*	7%	22	-4%	-10%
CCCn1c(N)[n+](CC(=O)c2ccco2)c2ccccc21	-2%	-13%	-19%	-59*	1%	0%
COc1ccc(NC(=O)CSc2nc3c(sc4ccccc43)c(=O)n2CCCN2CCCC2)cc1	21µM*	?	4%	-19	?	?
CSc1ncccc1C(=O)OCC(=O)N1CC(=O)Nc2ccccc21	0%	-8%	12%	-7	0%	-3%
COc1ccc(OC)c(CN2CCN(C(=O)c3cc(S(=O)(=O)Nc4ccccc4OC)ccc3C)CC2)c1	?	?	23µM*	i	-1%	-13%
O=C(CN1CCOCC1)N/N=C/c1ccc(C(=O)O)cc1	-5%	19%	?	-12	17%	21%
CCOc1ccc(S(=O)(=O)N(CC)CC(=O)NCc2cccnc2)cc1C	?	?	-1%	-2	19%	-10%
SMILES	DT40 TDP1 CPT	DT40 TDP1 no CPT	ELG1 DNA repair	IL1B secr inh	HT1080NT lethal	HT1080 IDH1KD tx
CSc1ncccc1C(=O)NC1CC(C)(C)Cc2c1cnn2-c1ccccc1C (stereo unspecified)	23µM*	?	5%	-2	0%	16%
CCc1ccc(-n2c(SCC(=O)c3ccc4c(c3)NC(=O)CO4)nc3ccccc3c2=O)cc1	?	21µM*	?	53	0%	8%
CC1=CC(=O)c2ccccc2C1=O	8.2µM*	4.6µM*	12%	21	27%	5%
Cc1ccc(/C=C(\C#N)c2nc(-c3cc4c(ccc5ccccc54)oc3=O)cs2)cc1	3%	-8%	.	.	.	.
Cc1ccc(S(=O)(=O)Oc2ccccc2)cc1	6%	-2%	.	-3	2%	3%
CC(NC(=O)CN(c1ccc(Cl)cc1)S(C)(=O)=O)c1ccccc1 (stereo unspecified)	5%	5%	-6%	-9	6%	7%
O=C(COC(=O)/C=C/c1cccs1)Nc1cccc(S(=O)(=O)N2CCCC2)c1	13µM*	23µM*	15%	4	5%	14%
O=C(COc1ccc(F)cc1Cl)Nc1cccc(S(=O)(=O)N2CCCC2)c1	?	-26%	?	-52*	1%	2%
COc1ccc(-c2nc(C#N)c(N3CCN(c4ccccc4)CC3)o2)cc1	1%	-29%	-17%	-3	2%	0%
O=C1/C(=C/c2ccc([N+](=O)[O-])cc2)Oc2cc(O)ccc21	?	7.3µM*	?	-1	-25%	-16%
CCn1cc(C(=O)NCCc2ccc(Cl)cc2)c(=O)c2cc(S(=O)(=O)N3CCC(C)CC3)ccc21	?	18µM*	.	.	.	.
CCCCNC(=O)c1nc(C2CCN(S(=O)(=O)c3c(F)cccc3F)CC2)oc1-c1ccccc1	9.2µM*	18µM*	.	23	-8%	-5%
COc1cc(/C=N/NC(=O)Cn2nc([N+](=O)[O-])cc2C)cc(Br)c1OCc1ccccc1	26µM*	?	?	-9	?	?
COc1ccc(S(=O)(=O)N2CCCC2CNC(=O)C(=O)NCc2ccccc2)cc1 (stereo unspecified)	?	?	?	2	-20%	-12%
O=c1cc(-c2ccccc2)oc2c1CCCC2	?	?	.	5	14%	10%
O=C1CC(SCc2nc3ccccc3[nH]2)C(=O)N1c1ccc(F)cc1 (stereo unspecified)	?	18µM*	0%	17	4%	-1%
